FBW7 activator = human FBW7 E3 ligase activation, primary screen; normalized activity (activation), % at 26.1 µM; AID 1259310; AlphaScreen FBW7–phospho-cyclin E peptide binding, activator screen; actives 0.13% (n = 650,000); in the data active means normalized activity above about 1.9%;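 further: purified mutant Fbw7 with reduced substrate affinity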
Target sequence (Q969H0 whole entry, looked up): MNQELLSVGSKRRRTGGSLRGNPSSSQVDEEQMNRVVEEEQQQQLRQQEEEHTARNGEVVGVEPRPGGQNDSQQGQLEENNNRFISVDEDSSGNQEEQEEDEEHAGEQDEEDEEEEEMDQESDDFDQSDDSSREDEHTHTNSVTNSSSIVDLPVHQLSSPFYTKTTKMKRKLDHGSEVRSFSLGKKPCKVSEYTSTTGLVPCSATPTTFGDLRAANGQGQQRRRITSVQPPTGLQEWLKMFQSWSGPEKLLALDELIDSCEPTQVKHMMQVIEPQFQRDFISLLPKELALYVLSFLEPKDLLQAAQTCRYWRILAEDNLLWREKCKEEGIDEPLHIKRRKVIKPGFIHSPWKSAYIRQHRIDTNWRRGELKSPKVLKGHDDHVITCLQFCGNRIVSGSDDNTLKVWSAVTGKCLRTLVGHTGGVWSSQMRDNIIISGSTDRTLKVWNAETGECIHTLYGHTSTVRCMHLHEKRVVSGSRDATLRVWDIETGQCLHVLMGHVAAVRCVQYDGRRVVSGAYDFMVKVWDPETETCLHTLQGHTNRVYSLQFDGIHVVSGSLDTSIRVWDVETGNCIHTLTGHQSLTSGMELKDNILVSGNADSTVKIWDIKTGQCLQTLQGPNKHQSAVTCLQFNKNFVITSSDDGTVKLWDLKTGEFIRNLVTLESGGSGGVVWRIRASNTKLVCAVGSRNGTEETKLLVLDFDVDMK
MITF inh = inhibitors of human MITF; inhibition, % at 2.6 µM; AlphaScreen MITF homodimerization, bead proximity signal; O75030; actives 0.91% (n = 650,000); AID 1259374; in the data active means inhibition above about 50%
TEAD-YAP inh = TEAD-YAP interaction inhibition | HEK-TIYL cells, TEAD-Gal4/YAP UAS-luciferase luminescence | inhibition, % at 9.12 µM | actives 1.4% (n = 640,000) | AID 1259422; in the data active means inhibition above about 32%
GPR151 ag = activators of human GPR151; Q8TDV0; PathHunter beta-arrestin GPR151 cells, luminescence; activation, % at 11.2 µM; actives 1% (n = 650,000); in the data active means activation above about 4.9%
MITF confirm = human MITF inhibition, confirmation | actives 16% (n = 4,700) | AlphaScreen MITF homodimerization, biotin/His-MITF beads | shares compounds with MITF inh | inhibition, % at 2.6 µM;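 active means inhibition above a cutoff derived from the DMSO control wells, cut at about 28% in these data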;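 further: inhibitors lower the bead chemiluminescence by keeping MITF from dimerizing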
AS interf DR = AlphaScreen optical interference, dose response counter-screen | shares compounds with MITF inh | AlphaScreen optical interference counterscreen, cell-free | IC50, µM | actives 6% (n = 480) | AID 1259373; call rule not given here
AS interf ctr = counter-screen: compounds optically interfering with AlphaScreen; shares compounds with MITF inh; LysRS AlphaScreen counterscreen, signal interference, triplicate; inhibition, % at 2.6 µM; actives 7.6% (n = 4,700); AID 1259376;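 active means inhibition above a cutoff derived from the DMSO control wells, cut at about 30% in these data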
Each line names hits and unclear results; the compound was inactive in the other large screens (follow-up assays come after a bar, where shown). This is a sample that favours compounds with a hit; in the whole collection about 3.5% have one here.

O=C(CN1CCC(Cn2cnc3ccccc32)CC1)Nc1cccc(F)c1	MITF inh 54.3 | MITF confirm inactive | AS interf ctr inactive
CN1CCN(CCOCCOc2ccc(Cl)cc2C(C)(C)C)CC1	MITF inh 68.5 | MITF confirm inactive | AS interf ctr 33.3
COc1ccc(CN2CCN(Cc3c[nH]c4ccccc34)CC2)cc1	MITF inh 64 | MITF confirm inactive | AS interf ctr inactive
O=C(Nc1ccc(S(=O)(=O)N2CCCCC2c2cccnc2)cc1)c1ccccc1 (stereo not given)	none
COC1(OC)N=C(N)C2(C#N)C(c3ccc(C)cc3)C12C#N (stereo not given)	MITF inh 55 | MITF confirm inactive | AS interf ctr inactive
O=[N+]([O-])c1ccc(CN2CCC(N3CCN(CCO)CC3)CC2)cc1	MITF inh 53 | MITF confirm inactive | AS interf ctr inactive
COc1ccccc1C(NC(=O)c1cc(OC)c(OC)c(OC)c1)c1cc(Cl)c2cccnc2c1O (stereo not given)	none
CCOc1cc(NC(=O)c2ccccn2)c(OCC)cc1NC(C)=O	MITF inh 60 | MITF confirm 52 | AS interf ctr 76
O=C(C1CCCN(C2CCN(Cc3ccccc3)CC2)C1)N1CCN(c2ccccc2)CC1 (stereo not given)	MITF inh 73 | MITF confirm inactive | AS interf ctr inactive
Cn1cnnc1-c1ccc(Nc2nccc(-c3cccc(Nc4ccccc4)c3)n2)cc1	none
Cc1ccc(C(=O)CS(=O)(=O)O)cc1	none
COC(=O)c1ccc(OCCCCN2CC(C)OC(C)C2)cc1 (stereo not given)	MITF inh 54 | MITF confirm inactive | AS interf ctr inactive
CCCOc1ccc(-c2cc(C(=O)N3CCCCCC3)c3ccccc3n2)cc1	none
COc1ccc(C2/C(=C(/O)c3ccc(C)cc3)C(=O)C(=O)N2CC(C)O)cc1OC (stereo not given)	MITF inh 68 | MITF confirm inactive | AS interf ctr inactive
Cc1cccn2c(=O)c3c(nc12)CCN(C(=O)Nc1cccc(C(F)(F)F)c1)C3	MITF inh 51 | MITF confirm inactive | AS interf ctr inactive
COc1ccccc1CN1CCN(Cc2cccnc2)CC1	MITF inh 84 | MITF confirm inactive | AS interf ctr inactive
CC(C)CCOC(=O)c1ccc(NC(=O)c2ccncc2)cc1	none
COc1cccc(NC(=O)c2sc3nc(N)c(C#N)c(-c4ccc(C(C)C)cc4)c3c2N)c1	MITF inh 52 | MITF confirm inactive | AS interf ctr inactive
OCCNCCCCCOc1ccccc1Cl	none
O=C(CCc1ccccc1)Nc1nn2c(COc3ccccc3)nnc2s1	none
CCOc1ccc2nc(Nc3nc(C)cc(-c4ccccc4)n3)nc(C)c2c1	none
CCNc1nc(NCC)n2c(SCC(=O)Nc3ccc(C)cc3C)nnc2n1	none
COc1ccc(OC)c(-n2c(C)cc(/C=C3/C(=N)N4C=CSC4=NC3=O)c2C)c1	none
Cc1ccc(OCCN(C)C(=O)CCc2nnc(-c3ccc(C)s3)o2)cc1	none
C#CCOc1cc(Br)c(C=O)cc1OCC	none
O=C1OC(OC(=O)c2ccccc2)C(Nc2ccc([N+](=O)[O-])cc2)=C1Cl (stereo not given)	none
COc1ccc2c(c1)OC(C)CN(CC(=O)NCC(C)c1ccccc1)C2 (stereo not given)	none
Cc1ccc(S(=O)(=O)Oc2ccccc2/C=N/N=C(N)N)cc1	none
COc1ccc(C(=O)N2CCN(Cc3cccnc3)CC2)cc1	MITF inh 67 | MITF confirm inactive | AS interf ctr inactive
COc1cc2nc(Nc3nc4ccccc4n3C)nc(NCCCN3CCCC3=O)c2cc1OC	none
COc1cc2nc(Nc3cc(OC)c(OC)c(OC)c3)nc(Nc3ccc(N4CCOCC4)cc3)c2cc1OC	none
O=C(c1ccc(F)cc1)N1CCN(Cc2cccc(F)c2)CC1	MITF inh 58 | MITF confirm inactive | AS interf ctr inactive
Cc1ccc(CNC(=O)c2ccc3c(=O)n(Cc4ccco4)c(=S)[nH]c3c2)cc1	none
Cc1cc(OCCOCCN2CCNCC2)cc(C)c1Cl	MITF inh 64 | MITF confirm inactive | AS interf ctr inactive
O=C(NCc1nnc2n1CCN(Cc1ccccc1O)CC2)c1ccccc1	none
CCn1c2ccccc2c2cc(CN3CCN(Cc4ccc(OC)c(Br)c4)CC3)ccc21	MITF inh 60 | MITF confirm inactive | AS interf ctr inactive
COCc1ccc(CNc2nc(C)c(-c3ccn(-c4cccc(F)c4)n3)s2)o1	none
O=P(O)(O)Cc1ccccc1O	none
